Measured values reported in PubChem BioAssay (Tox21).
Records with an inconclusive call do not appear. The source made the active and inactive calls. Unless noted, calls come from the whole dose curve.

Columns and labels:
[1] = Nuclear factor erythroid 2-related factor 2/antioxidant responsive element (Nrf2/ARE) small molecule agonists: qHTS cell viability counter screen in human keratinocytes (AID 1919968; active = well fitted curve in the direction sought with a large enough effect in the repeat runs; an effect the other way counts as inactive or inconclusive; note: nearly all actives have a fitted effect of over 55% in size)
In short: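 Measured as CellTiter-Fluor fluorescence, this readout tracks cytotoxicity in the same wells as the ARE-luciferase screen. HaCaT reporter cells (1,500/well) received compounds after a 5 h pre-incubation and were exposed for 23 h.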

[2] = Nuclear factor erythroid 2-related factor 2/antioxidant responsive element (Nrf2/ARE) small molecule agonists: luciferase reporter gene qHTS assay in human keratinocytes (AID 1919969); note: nearly all actives have a fitted effect of over 35% in size
[3] = molecular target: Gonadotropin-releasing hormone receptor (Homo sapiens) (UniProt P30968); assay: Human gonadotropin-releasing hormone receptor (GnRHR) small molecule agonists, calcium flux assay in GnRHR-HEK293 cells (AID 1920063); note: nearly all actives have a fitted effect of over 35% in size
In short: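 Fluorescence kinetics (480 nm excitation, 540 nm emission; 3 min, 1 s steps) report calcium mobilisation in human GnRHR-HEK293 cells in agonist mode. Dye incubation: 1 h, 37 C.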

[4] = molecular target: KiSS-1 receptor (Homo sapiens) (UniProt Q969F8); assay: Human kisspeptin (KISS1R) small molecule agonists, calcium flux assay in KISS1R-HEK293 cells (AID 1920064; active = well fitted curve in the direction sought with a large enough effect in the repeat runs; an effect the other way counts as inactive or inconclusive)
In short: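 Measures KISS1R agonism through calcium-sensitive dye fluorescence in stably transfected HEK293 cells, read for 3 min after pin-tool compound delivery; 15-point titrations in triplicate.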

[5] = G protein-coupled receptor (GPCR) small molecule agonists, calcium flux assay: HEK293 wild type cell line counter screen (AID 1920065)
In short: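 Readout: fluorescence at 480 nm excitation/540 nm emission, sampled at 1 s intervals for 3 min. Cells had been cultured 18 h, then dye-loaded 1 h at 37 C before compound or ATP addition.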

[6] = p53 small molecule agonists, cell-based qHTS assay with human liver microsomes (AID 1963577);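 note: p53 response element beta-lactamase reporter cells with liver microsomes plus NADPH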
In short: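 With metabolic activation: human liver microsomes (0.5 mg/mL final) plus NADPH (0.5 mg/mL final) added alongside compounds to p53RE-bla cells; 16 h 37 C exposure; beta-lactamase read by LiveBLAzer fluorescence.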

[7] = p53 small molecule agonists, cell-based qHTS assay with rat liver microsomes (AID 1963578)
In short: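 Metabolic activation by rat liver microsomes and NADPH, each 0.5 mg/mL final, added right after compounds to p53RE-bla reporter cells (4,000/well, plated 5 h earlier). 16 h at 37 C, then LiveBLAzer substrate for 2 h at room temperature in the dark; fluorescence read-out.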

[8] = p53 small molecule agonists, cell-based qHTS assay with human liver microsomes: qHTS cell viability counter screen (AID 1963579); note: nearly all actives have a fitted effect of over 45% in size
In short: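 Metabolic activation used human liver microsomes and NADPH, both 0.5 mg/mL final, over 16 hours at 37 C on p53RE-bla cells (4,000/well). Cytotoxicity measured by CellTiter-Glo luminescence, 30 min at room temperature.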

[9] = p53 small molecule agonists, cell-based qHTS assay with rat liver microsomes: qHTS cell viability counter screen (AID 1963580); note: nearly all actives have a fitted effect of over 45% in size
In short: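 In HCT-116 cells carrying a p53 response element-bla reporter, compounds were metabolically activated in situ by rat liver microsomes with NADPH over 16 h. Cell ATP content then served as the cytotoxicity measure.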

[10] = p53 small molecule agonists, cell-based qHTS assay: qHTS cell viability counter screen (AID 1963581); note: nearly all actives have a fitted effect of over 45% in size
In short: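 In the same plates used for the p53 bla reporter, HCT-116 cells given compounds for 16 h at 37 C received CellTiter-Glo; luminescence was recorded 30 min later at room temperature.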

[11] = p53 small molecule agonists, cell-based qHTS assay (AID 1963582; active = well fitted activation curve with a large enough effect in the signal ratio in the repeat runs, not every such curve was filed as active; the % refers to the signal ratio)
In short: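 Compounds are pin-transferred in DMSO onto p53RE-bla cells and incubated 16 h at 37 C. The B/G FRET beta-lactamase substrate is then applied for 2 h at RT and fluorescence recorded.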

[12] = molecular target: 5-hydroxytryptamine receptor 2A (Homo sapiens) (UniProt P28223); assay: 5-hydroxytryptamine receptor 2A (HTR2A) small molecule antagonists, cell-based qHTS assay (AID 1963586); note: nearly all actives have a fitted effect of over 45% in size
In short: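 Antagonist-mode intracellular calcium assay: DOI (4 nM) added after 5 min compound pre-incubation at room temperature to dye-loaded HTR2A-CHO cells. Fluorescence followed for 3 min, sampled every second.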

[13] = molecular target: 5-hydroxytryptamine receptor 2A (Homo sapiens) (UniProt P28223); assay: 5-hydroxytryptamine receptor 2A (HTR2A) small molecule agonists, cell-based qHTS assay (AID 1963587); note: nearly all actives have a fitted effect of over 30% in size
In short: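 HTR2A-CHO cells, plated 18 h at 37 C/5% CO2, dye-loaded 1 h at 37 C; compounds in DMSO added by pin tool (agonist mode). Intracellular calcium flux read as kinetic fluorescence on FDSS over 2 min at 1 s intervals.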

[14] = molecular target: Muscarinic acetylcholine receptor M1 (Homo sapiens) (UniProt P11229); assay: Cholinergic receptor muscarinic 1 (CHRM1) small molecule antagonists, cell-based qHTS assay (AID 1963588); note: nearly all actives have a fitted effect of over 40% in size
In short: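 CHRM1-CHO calcium-flux assay, antagonist mode. Cells were seeded 18 h, dye-loaded 1 h at 37 C and given compound for 5 min at RT, then acetylcholine was added at 50nM. FDSS fluorescence was read 3 min; 15 concentrations, three runs.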

[15] = molecular target: Muscarinic acetylcholine receptor M1 (Homo sapiens) (UniProt P11229); assay: Cholinergic receptor muscarinic 1 (CHRM1) small molecule agonists, cell-based qHTS assay (AID 1963589); note: nearly all actives have a fitted effect of over 35% in size
In short: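 Each compound was tested at 15 concentrations across three independent runs on dye-loaded CHO cells stably expressing human CHRM1, reading intracellular calcium fluorescence kinetically at 1 sec intervals.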

[16] = cAMP Responsive Elements (CRE) small molecule agonists, cell-based qHTS assay (AID 1963590)
In short: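 Cell line: CRE-bla HEK 293T; medium DMEM/10% dialyzed FBS/0.1 mM NEAA/1 mM pyruvate/25 mM HEPES; 3 h compound exposure; beta-lactamase FRET readout after 2 h substrate loading at RT.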

[17] = cAMP Responsive Elements (CRE) small molecule antagonists, cell-based qHTS assay (AID 1963591; active = well fitted inhibition curve with a large enough effect in the signal ratio in the repeat runs, not every such curve was filed as active; the % refers to the signal ratio)
In short: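 Inhibition of NKH477-driven (0.25 uM final) CRE-beta-lactamase signal in HEK293T cells, 3 h compound exposure at 37 °C, detected by FRET substrate fluorescence.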

[18] = molecular target: Beta-2 adrenergic receptor (Homo sapiens) (UniProt P07550); assay: Adrenergic beta2 receptor (ADRB2) small molecule antagonists, cell-based qHTS assay (AID 1963592); note: series mostly up to about 92 µM; nearly all actives have a fitted effect of over 50% in size
In short: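 Cells (CHO, stable ADRB2 overexpression) incubated 18-20hr at 37C; compounds added from DMSO; agonist mix (1nM isoproterenol, 100uM IBMX, 25uM Ro-20-1724) added; 0.5hr RT; d2-cAMP and anti-cAMP-cryptate added; 1hr RT; 665/615 nm read.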

[19] = molecular target: D(2) dopamine receptor (Homo sapiens) (UniProt P14416); assay: Dopamine D2 receptor (DRD2) small molecule agonists, cell-based qHTS assay (AID 1963594); note: nearly all actives have a fitted effect of over 35% in size
In short: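 HEK293 cells stably expressing DRD2 were cultured 24 h at 37 C, then given Ro20-1724 (0.1 mM final) and compounds for 10 min at room temperature. NKH477 (200nM) was then added for 30 min. cAMP was read by HTRF.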

[20] = molecular target: D(2) dopamine receptor (Homo sapiens) (UniProt P14416); assay: Dopamine D2 receptor (DRD2) small molecule antagonists, cell-based qHTS assay (AID 1963595; active = well fitted inhibition curve with a large enough effect in the signal ratio in the repeat runs, with a control signal flat; the % refers to the signal ratio)
In short: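 Human DRD2 antagonist qHTS measuring cAMP by HTRF. The cells are exposed to compound for 10 min, then to NKH477 (200 nM) and quinpirole (12 nM) for 30 min at RT, with Ro20-1724 (0.1 mM) present throughout.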
% is set by controls: 0 for no effect and ±100 for the full control effect.

Sequence of D(2) dopamine receptor (Homo sapiens) (P14416 whole entry, looked up): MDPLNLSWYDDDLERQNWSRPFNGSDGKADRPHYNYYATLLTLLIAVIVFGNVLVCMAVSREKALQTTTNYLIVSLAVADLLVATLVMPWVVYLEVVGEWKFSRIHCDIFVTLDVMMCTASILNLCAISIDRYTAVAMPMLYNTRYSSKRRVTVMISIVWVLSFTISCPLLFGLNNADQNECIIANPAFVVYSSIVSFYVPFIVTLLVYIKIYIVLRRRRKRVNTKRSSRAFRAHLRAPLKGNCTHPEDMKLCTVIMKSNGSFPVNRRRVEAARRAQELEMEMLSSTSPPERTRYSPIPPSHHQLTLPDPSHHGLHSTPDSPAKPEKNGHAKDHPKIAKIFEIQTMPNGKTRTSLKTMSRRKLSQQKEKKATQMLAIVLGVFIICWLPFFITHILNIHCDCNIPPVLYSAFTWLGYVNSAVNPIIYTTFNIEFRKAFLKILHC
Sequence of Beta-2 adrenergic receptor (Homo sapiens) (P07550 whole entry, looked up): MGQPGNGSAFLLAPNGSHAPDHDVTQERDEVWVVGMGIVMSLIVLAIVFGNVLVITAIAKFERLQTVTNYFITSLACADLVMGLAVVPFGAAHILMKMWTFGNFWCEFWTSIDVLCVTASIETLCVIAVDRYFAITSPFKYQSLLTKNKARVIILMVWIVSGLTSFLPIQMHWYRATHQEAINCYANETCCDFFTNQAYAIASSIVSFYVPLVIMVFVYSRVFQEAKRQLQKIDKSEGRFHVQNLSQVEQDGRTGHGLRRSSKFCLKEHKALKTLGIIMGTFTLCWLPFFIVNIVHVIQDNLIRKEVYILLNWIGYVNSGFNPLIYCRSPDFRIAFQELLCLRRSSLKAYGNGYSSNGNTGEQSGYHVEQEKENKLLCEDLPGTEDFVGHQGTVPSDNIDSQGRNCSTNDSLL
Sequence of Muscarinic acetylcholine receptor M1 (Homo sapiens) (P11229 whole entry, looked up): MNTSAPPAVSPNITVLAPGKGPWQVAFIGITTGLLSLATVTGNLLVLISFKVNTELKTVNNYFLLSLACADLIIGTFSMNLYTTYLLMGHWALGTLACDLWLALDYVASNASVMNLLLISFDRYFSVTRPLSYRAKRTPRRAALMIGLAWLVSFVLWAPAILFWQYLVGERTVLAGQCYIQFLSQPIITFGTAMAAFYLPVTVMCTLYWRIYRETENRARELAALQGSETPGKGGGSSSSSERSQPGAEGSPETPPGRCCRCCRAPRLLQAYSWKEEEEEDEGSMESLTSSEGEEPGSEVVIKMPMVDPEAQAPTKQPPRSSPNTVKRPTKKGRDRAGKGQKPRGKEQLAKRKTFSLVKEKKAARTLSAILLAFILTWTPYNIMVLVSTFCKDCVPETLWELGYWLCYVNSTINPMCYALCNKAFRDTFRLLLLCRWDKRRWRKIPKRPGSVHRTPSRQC
Sequence of KiSS-1 receptor (Homo sapiens) (Q969F8 whole entry, looked up): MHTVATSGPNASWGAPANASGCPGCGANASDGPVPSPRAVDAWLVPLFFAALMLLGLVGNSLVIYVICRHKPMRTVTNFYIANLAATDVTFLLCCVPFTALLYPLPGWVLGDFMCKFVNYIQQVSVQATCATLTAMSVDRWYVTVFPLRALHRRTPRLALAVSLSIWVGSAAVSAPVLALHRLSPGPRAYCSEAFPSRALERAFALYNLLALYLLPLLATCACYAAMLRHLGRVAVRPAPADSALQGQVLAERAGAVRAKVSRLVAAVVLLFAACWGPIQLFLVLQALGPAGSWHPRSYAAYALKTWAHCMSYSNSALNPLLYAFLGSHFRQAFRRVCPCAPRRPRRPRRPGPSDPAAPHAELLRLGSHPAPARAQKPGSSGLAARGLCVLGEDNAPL
Sequence of Gonadotropin-releasing hormone receptor (Homo sapiens) (P30968 whole entry, looked up): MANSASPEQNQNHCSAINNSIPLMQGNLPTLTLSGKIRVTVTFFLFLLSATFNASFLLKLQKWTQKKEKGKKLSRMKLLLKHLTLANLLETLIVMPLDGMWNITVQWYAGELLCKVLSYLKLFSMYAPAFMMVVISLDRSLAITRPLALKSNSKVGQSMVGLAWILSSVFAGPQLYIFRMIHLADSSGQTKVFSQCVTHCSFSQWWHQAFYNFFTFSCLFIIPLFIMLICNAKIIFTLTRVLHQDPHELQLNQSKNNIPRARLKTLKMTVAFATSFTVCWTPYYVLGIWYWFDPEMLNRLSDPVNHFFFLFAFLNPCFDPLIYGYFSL
Sequence of 5-hydroxytryptamine receptor 2A (Homo sapiens) (P28223 whole entry, looked up): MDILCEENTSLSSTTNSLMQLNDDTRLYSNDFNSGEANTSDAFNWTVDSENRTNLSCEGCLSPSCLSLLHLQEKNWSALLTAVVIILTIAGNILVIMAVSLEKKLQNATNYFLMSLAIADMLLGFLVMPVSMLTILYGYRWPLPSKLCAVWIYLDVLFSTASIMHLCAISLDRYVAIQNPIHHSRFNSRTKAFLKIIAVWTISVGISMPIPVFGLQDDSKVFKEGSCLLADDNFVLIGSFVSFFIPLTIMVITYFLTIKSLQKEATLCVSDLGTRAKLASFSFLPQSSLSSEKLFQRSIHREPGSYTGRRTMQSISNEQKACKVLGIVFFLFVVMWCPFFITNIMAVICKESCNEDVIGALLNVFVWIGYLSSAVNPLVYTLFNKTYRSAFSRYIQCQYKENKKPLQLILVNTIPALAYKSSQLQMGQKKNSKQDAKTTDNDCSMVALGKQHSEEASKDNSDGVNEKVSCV

CC#N
inactive: Potency [1] | Potency [2] | Potency [3] | Potency [4] | Potency [5] | Potency [6] | Potency [7] | Potency [8] | Potency [9] | Potency [10] | Potency [11] | Potency [12] | Potency [13] | Potency [14] | Potency [15] | Potency [16] | Potency [17] | Potency [18] | Potency [19] | Potency [20]

CCCc1ccccc1
inactive: Potency [1] | Potency [2] | Potency [3] | Potency [4] | Potency [5] | Potency [6] | Potency [7] | Potency [8] | Potency [9] | Potency [10] | Potency [11] | Potency [12] | Potency [13] | Potency [14] | Potency [15] | Potency [16] | Potency [17] | Potency [18] | Potency [19] | Potency [20]

CC(C)(O)C#CC(C)(C)O
inactive: Potency [1] | Potency [2] | Potency [3] | Potency [4] | Potency [5] | Potency [6] | Potency [7] | Potency [8] | Potency [9] | Potency [10] | Potency [11] | Potency [12] | Potency [13] | Potency [14] | Potency [15] | Potency [16] | Potency [17] | Potency [18] | Potency [19] | Potency [20]

Nc1ccc(Oc2ccc(Cl)cc2)cc1
inactive: Potency [1] | Potency [2] | Potency [3] | Potency [4] | Potency [5] | Potency [6] | Potency [7] | Potency [8] | Potency [9] | Potency [10] | Potency [11] | Potency [12] | Potency [13] | Potency [14] | Potency [15] | Potency [16] | Potency [17] | Potency [18] | Potency [19] | Potency [20]

C=CCCCCCCCCCCC
inactive: activity change, negative = cytotoxicity [1] -0.936% [at 8.39 µM] | activity, positive = activation [2] -0.901% [at 8.39 µM] | activity change [3] -0.462% [at 5.22 µM, active compounds read high] | activation [4] 3.21% [at 6.97 µM] | activation [5] -0.84% [at 5.23 µM] | activation [6] 1.56% [at 5.99 µM] | activation [7] -3.89% [at 5.99 µM] | activity change, negative = cytotoxicity [8] 1.8% [at 5.99 µM] | activity change, negative = cytotoxicity [9] -1.27% [at 5.99 µM] | activity change, negative = cytotoxicity [10] 18.8% [at 5.99 µM] | activation [11] 0.37% [at 5.99 µM] | activity, negative = inhibition [12] 4.71% [at 5.62 µM] | activation [13] 0.539% [at 7.02 µM] | activity, negative = inhibition [14] -16.9% [at 5.58 µM] | activation [15] -0.585% [at 6.97 µM] | activation [16] -0.0768% [at 8.39 µM] | activity change, negative = inhibition [17] -0.765% [at 8.39 µM] | activity change, negative = inhibition [18] -1.18% [at 8.39 µM] | activation [19] -0.7% [at 8.39 µM] | activity change, negative = inhibition [20] -0.184% [at 8.38 µM]

Cc1ccc(S(=O)(=O)NC(=O)NC2CCCC2)cc1
inactive: Potency [1] | Potency [2] | Potency [3] | Potency [4] | Potency [5] | Potency [6] | Potency [7] | Potency [8] | Potency [9] | Potency [10] | Potency [11] | Potency [12] | Potency [13] | Potency [14] | Potency [15] | Potency [16] | Potency [17] | Potency [19] | Potency [20]

CCCCN=C(N)N=C(N)N
inactive: Potency [1] | Potency [2] | Potency [3] | Potency [4] | Potency [5] | Potency [6] | Potency [7] | Potency [8] | Potency [9] | Potency [10] | Potency [11] | Potency [12] | Potency [13] | Potency [14] | Potency [15] | Potency [16] | Potency [18] | Potency [19] | Potency [20]
